# Experimental data reported in PubChem BioAssay AID1159580 (chemical genetic matrix, 2015).
# Several values for one entry are separate records, joined by “and”; a condition that tells them apart may be missing. Equal values may be shown once. Screen size: about 5,500 compounds; about 2,000 (36%) were called active. About 18% were inconclusive and are not listed. Rule as the data show it: active = normalized growth mostly below about 0.91 (no sharp cut-off); inconclusive = no clear call, values can overlap the other calls; inactive = mostly above about 0.92. The list shows a part of the results.
# Test: chemical genetic growth profiling, strain panel (AID 1159580);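 also: tested at 20 µM; growth read once vehicle control cultures reached saturation at 30 °C; 1 = growth at the plate median or of vehicle wells; lower values mean less growth of the strain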
# Conditions: S. cerevisiae deletion strains, growth OD
structure (smiles),measurement,setting,value
COc1ccc2c(c1)O[C@H]1c3ccc(OC)cc3OC[C@@H]21,normalized growth,"locus YAL021C, strain ccr4, stronger effect = lower value",1.03 (inactive)
same,normalized growth,"locus YAL026C, strain drs2, stronger effect = lower value",1.02 (inactive)
same,normalized growth,"locus YAL030W, strain snc1, stronger effect = lower value",1.02 (inactive)
same,normalized growth,"locus YBL061C, strain skt5, stronger effect = lower value",1.02 (inactive)
same,normalized growth,"locus YBR009C, strain hhf1, stronger effect = lower value",1 (inactive)
same,normalized growth,"locus YBR021W, strain FUR4, stronger effect = lower value",0.961 (inactive)
same,normalized growth,"locus YBR023C, strain chs3, stronger effect = lower value",1.02 (inactive)
same,normalized growth,"locus YBR171W, strain sec66, stronger effect = lower value",1.03 (inactive)
same,normalized growth,"locus YBR229C, strain ROT2, stronger effect = lower value",0.975 (inactive)
same,normalized growth,"locus YBR231C, strain swc5, stronger effect = lower value",1.01 (inactive)
same,normalized growth,"locus YBR279W, strain paf1, stronger effect = lower value",1.02 (inactive)
same,normalized growth,"locus YCL011C, strain gbp2, stronger effect = lower value",1.02 (inactive)
same,normalized growth,"locus YCL016C, strain dcc1, stronger effect = lower value",1.03 (inactive)
same,normalized growth,"locus YCL029C, strain bik1, stronger effect = lower value",0.99 (inactive)
same,normalized growth,"locus YCL069W, strain vba3, stronger effect = lower value",1.03 (inactive)
same,normalized growth,"locus YCR088W, strain abp1, stronger effect = lower value",1.02 (inactive)
same,normalized growth,"locus YDL005C, strain med2, stronger effect = lower value",1.02 (inactive)
same,normalized growth,"locus YDL035C, strain GPR1, stronger effect = lower value",0.945 (inactive)
same,normalized growth,"locus YDL040C, strain nat1, stronger effect = lower value",1.01 (inactive)
same,normalized growth,"locus YDL074C, strain BRE1, stronger effect = lower value",0.911 (inactive)
same,normalized growth,"locus YDL101C, strain DUN1, stronger effect = lower value",0.984 (inactive)
same,normalized growth,"locus YDL185W, strain tfp1, stronger effect = lower value",0.98 (inactive)
same,normalized growth,"locus YDL192W, strain arf1, stronger effect = lower value",0.897 (active)
same,normalized growth,"locus YDR001C, strain nth1, stronger effect = lower value",1.01 (inactive)
same,normalized growth,"locus YDR069C, strain doa4, stronger effect = lower value",1.01 (inactive)
same,normalized growth,"locus YDR101C, strain arx1, stronger effect = lower value",0.911 (active)
same,normalized growth,"locus YDR137W, strain rgp1, stronger effect = lower value",1.06 (inactive)
same,normalized growth,"locus YDR150W, strain NUM1, stronger effect = lower value",0.986 (inactive)
same,normalized growth,"locus YDR159W, strain sac3, stronger effect = lower value",1.05 (inactive)
same,normalized growth,"locus YDR162C, strain NBP2, stronger effect = lower value",0.937 (inactive)
same,normalized growth,"locus YDR195W, strain ref2",0.976 (inactive)
same,normalized growth,"locus YDR297W, strain sur2, stronger effect = lower value",1.03 (inactive)
same,normalized growth,"locus YDR318W, strain mcm21, stronger effect = lower value",0.87 (active)
same,normalized growth,"locus YDR334W, strain swr1, stronger effect = lower value",1.02 (inactive)
same,normalized growth,"locus YDR335W, strain msn5, stronger effect = lower value",1.03 (inactive)
same,normalized growth,"locus YDR388W, stronger effect = lower value",0.956 (inactive)
same,normalized growth,"locus YDR392W, strain spt3, stronger effect = lower value",1.03 (inactive)
same,normalized growth,"locus YDR502C, strain sam2, stronger effect = lower value",0.876 (active)
same,normalized growth,"locus YEL003W, strain gim4, stronger effect = lower value",1.02 (inactive)
same,normalized growth,"locus YEL037C, strain rad23, stronger effect = lower value",1.02 (inactive)
same,normalized growth,"locus YEL061C, strain CIN8 (second series), stronger effect = lower value",1.02 (inactive)
same,normalized growth,"locus YEL061C, strain CIN8, stronger effect = lower value",0.985 (inactive)
same,normalized growth,"locus YER015W, strain faa2, stronger effect = lower value",1.03 (inactive)
same,normalized growth,"locus YER016W, strain bim1, stronger effect = lower value",1.02 (inactive)
same,normalized growth,"locus YER110C, stronger effect = lower value",0.924 (inactive)
same,normalized growth,"locus YER111C, strain swi4, stronger effect = lower value",1.02 (inactive)
same,normalized growth,"locus YER155C, strain BEM2 (second series), stronger effect = lower value",1.04 (inactive)
same,normalized growth,"locus YER167W, strain BCK2, stronger effect = lower value",0.989 (inactive)
same,normalized growth,"locus YFR010W, strain ubp6, stronger effect = lower value",1.01 (inactive)
same,normalized growth,"locus YGL078C, strain dbp3, stronger effect = lower value",0.897 (active)
same,normalized growth,"locus YGL086W, strain mad1, stronger effect = lower value",0.882 (active)
same,normalized growth,"locus YGL167C, strain pmr1, stronger effect = lower value",1.02 (inactive)
same,normalized growth,"locus YGL173C, strain kem1, stronger effect = lower value",1.02 (inactive)
same,normalized growth,"locus YGL227W, strain vid30, stronger effect = lower value",1.02 (inactive)
same,normalized growth,"locus YGL240W, strain doc1, stronger effect = lower value",1.03 (inactive)
same,normalized growth,"locus YGL248W, strain PDE1, stronger effect = lower value",0.863 (active)
same,normalized growth,"locus YGL253W, strain hxk2, stronger effect = lower value",1.02 (inactive)
same,normalized growth,"locus YGR078C, strain PAC10, stronger effect = lower value",0.928 (inactive)
same,normalized growth,"locus YGR135W, strain pre9, stronger effect = lower value",0.84 (active)
same,normalized growth,"locus YGR252W, strain gcn5, stronger effect = lower value",0.669 (active)
same,normalized growth,"locus YHR013C, strain ard1, stronger effect = lower value",1.05 (inactive)
same,normalized growth,"locus YHR027C, strain rpn1, stronger effect = lower value",1.02 (inactive)
same,normalized growth,"locus YHR030C, strain SLT2, stronger effect = lower value",0.977 (inactive)
same,normalized growth,"locus YHR079C, strain IRE1 (second series), stronger effect = lower value",0.95 (inactive)
same,normalized growth,"locus YHR079C, strain IRE1, stronger effect = lower value",0.964 (inactive)
same,normalized growth,"locus YHR094C, strain hxt1, stronger effect = lower value",0.968 (inactive)
same,normalized growth,"locus YHR129C, strain ARP1, stronger effect = lower value",1 (inactive)
same,normalized growth,"locus YHR142W, strain chs7, stronger effect = lower value",1.02 (inactive)
same,normalized growth,"locus YHR200W, strain rpn10, stronger effect = lower value",0.944 (inactive)
same,normalized growth,"locus YIL066C, strain RNR3, stronger effect = lower value",0.977 (inactive)
same,normalized growth,"locus YIL073C, strain SPO22, stronger effect = lower value",0.961 (inactive)
same,normalized growth,"locus YIL125W, strain kgd1, stronger effect = lower value",0.973 (inactive)
same,normalized growth,"locus YIR030C, strain dcg1, stronger effect = lower value",0.927 (active)
same,normalized growth,"locus YJL092W, strain hpr5, stronger effect = lower value",1.02 (inactive)
same,normalized growth,"locus YJL095W, strain BCK1 (second series), stronger effect = lower value",1.01 (inactive)
same,normalized growth,"locus YJL095W, strain BCK1, stronger effect = lower value",0.684 (active) and 0.982 (inactive)
same,normalized growth,"locus YJL115W, strain asf1, stronger effect = lower value",1.03 (inactive)
same,normalized growth,"locus YJL129C, strain trk1, stronger effect = lower value",1.05 (inactive)
same,normalized growth,"locus YJL134W, strain LCB3, stronger effect = lower value",0.992 (inactive)
same,normalized growth,"locus YJL154C, strain vps35, stronger effect = lower value",1.02 (inactive)
same,normalized growth,"locus YJL164C, strain tpk1, stronger effect = lower value",1.02 (inactive)
same,normalized growth,"locus YJL166W, strain qcr8, stronger effect = lower value",1.02 (inactive)
same,normalized growth,"locus YJL168C, strain set2, stronger effect = lower value",0.955 (inactive)
same,normalized growth,"locus YJL187C, strain SWE1 (second series), stronger effect = lower value",0.96 (inactive)
same,normalized growth,"locus YJL187C, strain SWE1, stronger effect = lower value",1.02 (inactive)
same,normalized growth,"locus YJR066W, strain TOR1, stronger effect = lower value",0.927 (inactive)
